The assay has as its system primary human hepatic stellate cells (donor 1). Put plainly: scaled lipid accumulation score (0 = DMSO-like, 1 = nortriptyline-like); higher = stronger HSC inactivation (lipid re-accumulation), active = hit call of the paper. Particulars: 48 h.
Where [1] appears, read: library stock concentration: 10 mM.
[2] abbreviates: library stock concentration: 6.8 mM.
The mark [3] stands for this setting: library stock concentration: 3.33 mM.
Where [4] appears, read: library stock concentration: 1 mM.
Where [5] appears, read: library stock concentration: 400 uM.
[6] abbreviates: library stock concentration: 2 mM.

SMILES strings stand for the structures. Counter-ions that a name gives are not always drawn. The campaign covered roughly 5,800 compounds. About 620 (11%) showed activity. The list comes from a sample in which actives are over-represented; it also holds similar structures and randomly drawn compounds. Unmarked numbers belong to inactive results.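 The calls were made as follows: active = score above a cut-off or among the top three wells of a plate; in these data no inactive exceeds 0.85.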

The record followed here is the supplement of paper PMC9135407.

With `CC(C)NC[C@H](O)COc1cccc2ccccc12` [(S)-Propranolol hydrochloride], under setting [1], the “scaled lipid accumulation score” value was 0.445.
On the same count and under the same terms, next, `CC(C)NC[C@H](O)COc1cccc2ccccc12` [(S)-(-)-Propranolol hydrochloride]: 0.518.
With `CC(C)NC[C@H](O)COc1cccc2ccccc12.Cl`, the “scaled lipid accumulation score” value (library stock concentration: 16.9 mM) is 1.02 (active).
For the molecule `CC(C)NC[C@@H](O)COc1cccc2ccccc12` [Dexpropranolol hydrochloride], the “scaled lipid accumulation score” value under setting [2] is 0.521 and the “scaled lipid accumulation score” value under setting [1] is no more than 0.
Turning to `CC(C)NC[C@@H](O)COc1cccc2ccccc12` [(R)-Propranolol hydrochloride], the “scaled lipid accumulation score” value is 0.415.
With `CC(C)NCC(O)COc1cccc2ccccc12` (stereo unspecified) [Propranolol], for the setting “library stock concentration: 7.7 mM”, the “scaled lipid accumulation score” value was 0.676.
Regarding `CC(C)NCC(O)COc1cccc2ccccc12` (stereo unspecified) [Propranolol hydrochloride], the “scaled lipid accumulation score” value is 0.378. The “scaled lipid accumulation score” value under setting [1] was 0.74.
In the case of `CC(C)NCC(O)COc1cccc2ccccc12` (stereo unspecified), the “scaled lipid accumulation score” value under setting [1] was 0.847.
On to `CC(C)NC[C@@H](O)COc1cccc2ccccc12` [(R)-(+)-Propranolol hydrochloride], for which the “scaled lipid accumulation score” value under setting [1] is 0.656.
As to `CC(C)NCC(O)COc1cccc2ccccc12.Cl` (stereo unspecified), the “scaled lipid accumulation score” value under setting [1] was 0.882 (active).
As to `CC(C)NCC(O)COc1cccc2ccccc12` (racemic) [Propranolol hydrochloride (+/-)], the “scaled lipid accumulation score” value runs as follows: under setting [2], 0.363; under setting [1], 0.457.
With `CCCOc1ccc(/C=C2/SC(=O)NC2=O)cc1` [PIM1/2 Kinase Inhibitor VI], the “scaled lipid accumulation score” value under setting [3] is 0.001.
With `C=CCn1c(=O)n([C@@H]2O[C@H](CO)[C@@H](O)[C@H]2O)c2nc(N)[nH]c(=O)c21`, the “scaled lipid accumulation score” value under setting [1] was 0.047.
As to `CCCCC(C)(C)[C@H](O)/C=C/[C@@H]1[C@@H](C/C=C\CCCC(=O)O)[C@H](O)C[C@H]1O` [16,16-dimethyl Prostaglandin F2.beta.], the “scaled lipid accumulation score” value under setting [4] was no more than 0.
Take `CCCCCC=CCC=CC=CC=CC(SCC(NC(C)=O)C(=O)O)C(O)CCCC(=O)O` (stereo unspecified) [N-Acetyl-leukotriene E4]: the “scaled lipid accumulation score” value (library stock concentration: 100 uM) was 0.032.
Consider `O=C(O)CCc1nc2ccccc2[nH]1`, for which the “scaled lipid accumulation score” value under setting [1] was 0.2.
Still for that read-out and setting: next, `O=c1c2sc(-c3ccc(F)cc3)cc2ncn1Cc1nc2ccccc2[nH]1`: 0.756 (active).
On the same count and under the same terms, next, `c1ccc(N2CCN(Cc3nc4ccccc4[nH]3)CC2)nc1` [ABT 724 trihydrochloride]: no more than -0.001.
As to `CCCCCCCCCCCCCCCCOP(=O)([O-])OCC[N+](C)(C)C` [Miltefosine], the “scaled lipid accumulation score” value under setting [4] was no more than 0, the “scaled lipid accumulation score” value (library stock concentration: 4.9 mM) is no more than -0.006 and the “scaled lipid accumulation score” value under setting [1] is 0.007.
Regarding `O=C(NCc1cccc(O)c1)Nc1nc(-c2ccncc2)cs1` [listing 1 of 2 here], the “scaled lipid accumulation score” value under setting [1] was 1.02 (active).
On to `O=C(NCc1cccc(O)c1)Nc1nc(-c2ccncc2)cs1` [listing 2 of 2 here], for which the “scaled lipid accumulation score” value under setting [3] was 0.56.
For `O=C(NCc1ccccc1)c1csc(Nc2ccncn2)n1` [Thiazovivin], the “scaled lipid accumulation score” value is no more than 0 under setting [3] and 0.14 under setting [1].
For `Cc1nnc(C(C)C)n1C1C[C@H]2CC[C@@H](C1)N2CC[C@H](NC(=O)C1CCC(F)(F)CC1)c1ccccc1` (stereo in doubt) [Maraviroc], in that order: no more than 0 and no more than 0.
On to `COc1ccc(/C=C/c2cc(Cl)cc(Cl)c2)cc1`, for which the “scaled lipid accumulation score” value under setting [4] is no more than 0.
On the same count and under the same terms, next, `CCCCCCCCCCCCCCCNC(=O)C1CCCCC1` [N-Cyclohexanecarbonylpentadecylamine]: no more than 0.
Take `CCN(CC)CCCN(c1ccccc1)C1Cc2ccccc2C1` [Aprindine hydrochloride]: the “scaled lipid accumulation score” value under setting [1] is 0.262.
Turning to `O=C(O)CCC/C=C\C[C@@H]1[C@@H](/C=C/[C@H](O)C2Cc3ccccc3C2)[C@@H](F)C[C@@H]1O`, under setting [1], the “scaled lipid accumulation score” value is no more than -0.07.
For `CC1(C)CC(=O)c2c(C(F)(F)F)nn(-c3ccc(C(N)=O)c(N[C@H]4CC[C@H](OC(=O)CN)CC4)c3)c2C1` [listing 1 of 2 here], the “scaled lipid accumulation score” value under setting [3] is 0.77.
On to `CC1(C)CC(=O)c2c(C(F)(F)F)nn(-c3ccc(C(N)=O)c(N[C@H]4CC[C@H](O)CC4)c3)c2C1`, for which the “scaled lipid accumulation score” value under setting [3] was 0.635 and the “scaled lipid accumulation score” value under setting [1] was 0.742.
Regarding `CC1(C)CC(=O)c2c(C(F)(F)F)nn(-c3ccc(C(N)=O)c(N[C@H]4CC[C@H](OC(=O)CN)CC4)c3)c2C1` [listing 2 of 2 here], under setting [1], the “scaled lipid accumulation score” value was 1.05 (active).
As for `c1ccc(COCCCc2c[nH]cn2)cc1` [Proxyfan Oxalate], under setting [1], the “scaled lipid accumulation score” value was no more than 0.
On the same count and under the same terms, next, `CC(C)(S)C(N)C(=O)O` (racemic): no more than 0; `Cc1cc(Nc2cc(N3CCN(C)CC3)nc(Sc3ccc(NC(=O)C4CC4)cc3)n2)n[nH]1` [Tozasertib (VX-680, MK-0457) (10 mM)]: 0.456; `Cc1cc(Nc2cc(N3CCN(C)CC3)nc(/C=C/c3ccccc3)n2)n[nH]1`: 0.603.
Turning to `Cc1cc(Nc2cc(N3CCN(C)CC3)nc(Sc3ccc(NC(=O)C4CC4)cc3)n2)n[nH]1`, the “scaled lipid accumulation score” value is 0.003 (library stock concentration: 80 uM), 0.063 under setting [5], 0.248 under setting [6] and 0.47 under setting [1].
As for `Cc1cc(Nc2cc(N3CCN(C)CC3)nc(C=Cc3ccccc3)n2)n[nH]1`, the “scaled lipid accumulation score” value under setting [3] is 1.06 (active).
Take `Cc1cc(Nc2cc(N3CCN(C)CC3)nc(Sc3ccc(NC(=O)C4CC4)cc3)n2)n[nH]1` [VX-680 (Tozasertib, MK-0457)]: the “scaled lipid accumulation score” value under setting [3] was 0.193 and the “scaled lipid accumulation score” value under setting [1] is 0.038.
`Cc1cc(Nc2cc(N3CCN(C)CC3)nc(Sc3ccc(NC(=O)C4CC4)cc3)n2)n[nH]1` [Tozasertib (VX-680, MK-0457) (0.4 mM)]: the “scaled lipid accumulation score” value under setting [5] is no more than -0.005.
Turning to `Cc1cc(Nc2cc(N3CCN(C)CC3)nc(Sc3ccc(NC(=O)C4CC4)cc3)n2)n[nH]1` [Tozasertib (VX-680, MK-0457) (2 mM)], under setting [6], the “scaled lipid accumulation score” value was no more than -0.005.
